Assay results taken from PubChem BioAssay AID1053 (University of Pittsburgh Molecular Library Screening Center, 2008).
Where “and” joins values, the source holds several entries; their conditions need not be identical. Equal values may be shown once.

Target: Serine/threonine-protein kinase PLK1 (Homo sapiens) (UniProt P53350)
Test: Plk1 polo box domain binding inhibitors, SAR follow-up, biochemical, fluorescence polarization, purchased analogs (AID 1053)
Settings: Plk1 PBD fluorescence polarization peptide binding; at 20 µM; stronger effect = higher value; call rule not given here

Serine/threonine-protein kinase PLK1 (Homo sapiens), sequence (P53350 whole entry, looked up, the tested form may be a part): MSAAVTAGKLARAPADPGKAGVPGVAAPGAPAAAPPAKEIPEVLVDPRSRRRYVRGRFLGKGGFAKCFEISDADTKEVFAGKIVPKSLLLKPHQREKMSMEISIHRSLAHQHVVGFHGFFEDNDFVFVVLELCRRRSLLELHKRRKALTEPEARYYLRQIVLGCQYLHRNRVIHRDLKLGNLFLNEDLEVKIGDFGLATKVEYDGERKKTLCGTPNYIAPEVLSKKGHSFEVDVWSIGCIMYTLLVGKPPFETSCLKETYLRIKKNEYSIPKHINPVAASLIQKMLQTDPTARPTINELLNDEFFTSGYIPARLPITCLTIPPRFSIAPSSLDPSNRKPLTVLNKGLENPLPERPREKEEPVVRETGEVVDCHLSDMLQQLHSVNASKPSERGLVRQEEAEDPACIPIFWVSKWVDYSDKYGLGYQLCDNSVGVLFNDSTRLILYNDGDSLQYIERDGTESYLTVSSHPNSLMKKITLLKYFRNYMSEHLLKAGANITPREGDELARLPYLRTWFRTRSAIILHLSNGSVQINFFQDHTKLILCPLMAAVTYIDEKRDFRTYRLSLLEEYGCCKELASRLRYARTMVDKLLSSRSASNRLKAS

inhibition, inactive:
O=c1cc[nH]c2cc(N3CCOCC3)c(F)cc12 -49%
CCCCCCC(=O)N(CN1C(=O)c2ccccc2C1=O)c1ccccc1OC -57.6%
CCOC(=O)c1ccc(N=Cc2c(O)n(-c3cccc(C)c3)c(=O)[nH]c2=O)cc1 -57.1%
CCOC(=O)c1ccc(N=Cc2c(O)n(C3CCCCC3)c(=O)n(C3CCCCC3)c2=O)cc1 13.1%
CC(=O)N(CN1C(=O)c2ccccc2C1=O)c1ccc(C)c(Cl)c1 -39.1%
CC(=O)N(CN1C(=O)c2ccccc2C1=O)c1ccccc1Cl -37.3% and -49.8%
Cn1c(=O)[nH]c(=O)c2nc(-c3ccccc3)c(-c3ccccc3)nc21 -33.3%
CCCCCOC(=O)c1ccc(NC(=O)c2ccc([N+](=O)[O-])cc2)cc1 28.2%
COC(=O)c1ccc(N(/N=C2\Sc3ccccc3C2=O)C(C)=O)cc1 -20.9%
CCOC(=O)c1ccc(N=Cc2c(O)n(C)c(=O)n(C)c2=O)cc1 -54.3%
CCCOC(=O)c1ccc(NC(=O)c2c(F)c(F)c(F)c(F)c2F)cc1 -41.6%
CCCOC(=O)c1ccc(NC(=O)c2cc(-c3cccs3)nc3c(C)c(Cl)ccc23)cc1 36.6%
CCN(CC)CCOC(=O)c1ccc(NC(=O)c2cc(OC)c(OC)cc2OC)cc1 -46.3%
O=C(COC(=O)c1ccc(NC(=O)c2ccc(Cl)cc2)cc1)c1ccccc1 41.3%
CCOC(=O)c1ccc(NC(=O)C2C3C=CC(C3)C2C(=O)O)cc1 (stereo unspecified) -31.4%
CC(=O)Oc1c(Cl)c(N2CCOCC2)c(OC(C)=O)c2ccccc12 -39.3%
CCOC(=O)c1ccc(NC(=O)c2ccc(NC(=O)CC)cc2)cc1 -9.03%
COc1ccc(-c2nc3c(=O)n(C)c(=O)nc-3n(C)n2)cc1OC 1.9%
Cc1ccc(C(=O)CN2C=CC(=C(O)NCc3ccccc3)C=C2)cc1 -52.1%
CCn1c(N/C(O)=C/C(O)(C(F)(F)F)C(F)(F)F)nc2ccccc21 -49.9%
Cn1c(=O)c2nc(-c3ccccc3)c(=O)n(C)c2n(C)c1=O -37.8%
CC(=O)N(CN1C(=O)c2ccccc2C1=O)c1ccc(C)cc1 -31.4%
CCn1nc(-c2ccccc2Br)nc2c(=O)n(C)c(=O)nc1-2 34.5%
CCOC(=O)c1ccc(NC(=O)c2c(C)cc(=O)oc2C)cc1 -118%
CCCCCC(=O)N(CN1C(=O)c2ccccc2C1=O)c1cccc(C(=O)O)c1 -10.1%
CC(=O)Oc1ccccc1N(/C=C1\Sc2ccccc2C1=O)C(C)=O -254% and -278%
CCOC(=O)c1ccc(NC(=O)C23CC4CC(CC(C4)C2)C3)cc1 -35.4%
CC(=O)N(/N=C1\Sc2ccccc2C1=O)c1ccccc1 24.7%
CN(C)c1ccc(-c2nnc3c(n2)c(=O)n(C)c(=O)n3C)cc1 -22%
CC(=O)N(CN1C(=O)c2cccc([N+](=O)[O-])c2C1=O)c1ccc2c(c1)oc1ccccc12 -35.9%
CCOC(=O)c1ccc(N=Cc2c(O)[nH]c(=O)[nH]c2=O)cc1 49.9%
CC(=O)N(CN1C(=O)c2ccccc2C1=O)c1ccc(Cl)c(Cl)c1 -88.3%
O=C1NC(=O)C(=Cc2ccccc2OCCOc2ccccc2)C(=O)N1 -20.6%
CC(=O)N(/N=C1\Sc2ccccc2C1=O)c1cc(C)ccc1C 33%
CC(=O)N(/C=C1\Sc2ccccc2C1=O)c1ccc(C)cc1 -201% and -215% and -234%
CCOC(=O)N1CCN(c2cc3nccnc3cc2F)CC1 -52.1%
